In all, about 24,000 compounds went through this assay and about 50 (0.2%) were called active. Roughly 9% stayed inconclusive and do not appear here.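 How the source made its calls: active means inhibition above 50%; inconclusive means compound itself fluorescent, judged against control cell fluorescence; inactive means the rest.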 What follows is part of a selection rich in actives, with near analogues and random picks from the rest.
Biological target: Integrin alpha-4 (Homo sapiens) (UniProt P13612)
Assay: blockers of LDV-FITC ligand binding on VLA-4 – Jurkat cells, Mn2+ activated, primary screen (AID 529);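 further: 0% = Mn2+ stimulated cells lacking compound and 100% = ligand binding without Mn2+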
Settings: LDV-FITC binding with Mn2+, flow cytometry, active compounds read high, 100% = Mn2+-driven binding gain fully reversed, screened at 10 µM (by protocol)

Chain of Integrin alpha-4 (Homo sapiens) (P13612 whole entry, looked up): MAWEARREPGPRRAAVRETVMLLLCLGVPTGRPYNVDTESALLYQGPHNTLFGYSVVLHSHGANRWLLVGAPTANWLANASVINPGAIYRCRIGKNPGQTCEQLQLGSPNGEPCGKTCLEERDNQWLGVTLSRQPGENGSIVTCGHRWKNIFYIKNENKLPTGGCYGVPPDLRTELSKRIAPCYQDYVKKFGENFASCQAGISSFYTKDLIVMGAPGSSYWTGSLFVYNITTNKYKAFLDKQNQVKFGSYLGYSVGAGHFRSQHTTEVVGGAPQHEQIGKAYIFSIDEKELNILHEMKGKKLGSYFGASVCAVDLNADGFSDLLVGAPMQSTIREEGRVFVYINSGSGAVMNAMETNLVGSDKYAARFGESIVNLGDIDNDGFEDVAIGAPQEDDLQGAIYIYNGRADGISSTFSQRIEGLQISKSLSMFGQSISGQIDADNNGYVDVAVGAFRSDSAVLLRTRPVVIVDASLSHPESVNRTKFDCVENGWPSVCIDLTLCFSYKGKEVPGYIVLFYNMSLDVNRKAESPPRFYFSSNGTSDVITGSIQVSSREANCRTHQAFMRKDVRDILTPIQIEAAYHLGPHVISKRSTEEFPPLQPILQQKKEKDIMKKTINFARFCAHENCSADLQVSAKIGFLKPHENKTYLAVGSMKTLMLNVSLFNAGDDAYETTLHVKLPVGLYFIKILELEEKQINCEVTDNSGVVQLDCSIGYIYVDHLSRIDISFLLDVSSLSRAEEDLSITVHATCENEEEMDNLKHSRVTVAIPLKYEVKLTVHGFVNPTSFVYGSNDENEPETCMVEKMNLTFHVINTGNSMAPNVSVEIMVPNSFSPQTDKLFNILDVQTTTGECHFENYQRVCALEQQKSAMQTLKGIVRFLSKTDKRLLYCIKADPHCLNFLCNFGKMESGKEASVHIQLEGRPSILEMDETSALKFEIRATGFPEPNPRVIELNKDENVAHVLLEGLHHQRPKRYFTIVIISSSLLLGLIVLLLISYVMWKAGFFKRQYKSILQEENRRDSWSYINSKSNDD

inhibition, inactive:
CCOC(=O)c1ccn(-c2nc(-c3ccco3)cc(C(F)(F)F)n2)n1 -5%
Cc1cccc(CSc2nnc(Cn3c(=O)sc4ccccc43)n2C)c1 2%
CCN(CCCNC(=O)C1CCN(S(=O)(=O)c2cnc[nH]2)CC1)c1ccccc1 0%
C=CCN(CC=C)C(=O)CN1C(=O)c2ccccc2C1=O -1%
CCn1cc(C(=O)NCC2CCCO2)c(=O)c2cc(S(=O)(=O)N3CCCCC3)ccc21 (stereo not drawn) 20%
CCOc1ccccc1NC(=O)C1CCC(CNc2c(N3CCOCC3)c(=O)c2=O)CC1 (stereo not drawn) 2%
O=C(NCc1ccccn1)c1cnc2sccn2c1=O -2%
CCOC(=O)c1c(NC(=O)c2cccs2)sc(C)c1C -11.5%
Cc1ccc2c(c1)N(CCCC(=O)NCc1cccnc1)C(=O)CO2 -5%
CCOc1ccc(Cn2nnc(C(=O)NCc3ccccc3)c2N)cc1 -1%
CCOC(=O)C1CCN(C(=O)CC2C(=O)N(Cc3ccccc3)C(C)c3nc4ccccc4n32)CC1 (stereo not drawn) 8%
Cc1nc2nc(SCC(=O)NCc3ccco3)nn2c(C)c1Cc1ccccc1 -12.3%
Cc1nc(NC(=O)CCC(=O)O)sc1C(=O)N(C)C -12%
COc1ccccc1Cn1c(=S)[nH]c2cc(C(=O)N3CCN(C)CC3)ccc2c1=O 15%
O=C(CN1CCOCC1)Nc1c2c(nc3c1CCC3)CCC2 -12%
O=C(O)c1cccc2c1C(=O)N(C1CCCCC1)C2 -16%
c1ccc(CCn2nnnc2CN2CCN(C3CCCC3)CC2)cc1 -4.5%
OCc1nc(CO)n(Cc2ccccc2)n1 -2.3%
O=C(c1ccccc1)c1cccn1CC(=O)N1CCN(c2ccc(F)cc2)CC1 49%
Cc1ccc(C)c(NC(=O)CSc2nnc(Cc3cccn3C)n2-c2ccc(F)cc2)c1 10%
CCOC(=O)N1CCN(C(=O)c2ccc3nc4cc(Cl)ccc4c(=O)n3c2)CC1 6.7%
O=C1c2ccncc2C(=O)N1C1CCCCC1 3%
CCOc1ccc(CNC(=O)C2CC(=O)N(C3CCCC3)C2)cc1OC (stereo not drawn) 28%
Cc1ccc(NC(=O)C2CCCN(S(=O)(=O)c3c(C)noc3C)C2)c(C)c1 (stereo not drawn) -21%
COc1cccc(C(CC(=O)NCCN2CCOCC2)NS(=O)(=O)c2ccc(C)cc2)c1OC (stereo not drawn) -2%
CCOC(=O)C1CCN(C(=O)C2CCN(S(=O)(=O)c3c(C)noc3C)CC2)CC1 10%
Cc1cc(C)c2c(n1)nn1c(N3CCOCC3)cc(C)nc21 -14%
O=C(Cn1c(=O)n(Cc2ccco2)c(=O)c2ccccc21)NCC1CCCO1 (stereo not drawn) -8.5%
O=C1OC(NC(=O)c2ccccc2)C(N2CCOCC2)=C1Cl (stereo not drawn) 6%
O=S(=O)(NCc1ccccc1Cl)c1cnc[nH]1 -2%
Cc1cccc(N2CCN(S(=O)(=O)c3ccc4c(c3)c(=O)n(C)c(=O)n4C)CC2C)c1 (stereo not drawn) -4%
O=c1c2[nH]c3ccc(Cl)cc3c2ncn1Cc1ccccn1 -1%
CCOC(=O)c1nnn(CC(=O)Nc2cccc(F)c2)c1C(=O)OCC 13.7%
CCCCc1nccn1CCn1ccnc1CCCC -5%
CCCCOC(=O)NCN1C(=O)C2C3C=CC(C3)C2C1=O (stereo not drawn) -15%
CCOC(=O)C1(C(F)(F)F)N=C(N(C)C)OC(N(C)C)=N1 20%
CC(Sc1sc(=S)sc1SC(C)C(=O)O)C(=O)O (stereo not drawn) -53.5%
CCN(CC)CCNC(=O)Cn1cnc2sc(C)c(S(=O)(=O)N3CCOCC3)c2c1=O 0%
OCc1n[nH]c(CO)n1 2%
CC1=NCCN1S(=O)(=O)c1ccc(Br)c(C)c1 -21.5%
Cc1cccc2c1N(CC(=O)OC(C)C)C(=O)C2=O 10.7%
CCCCN=C(N)/C(C(=O)OCC)=C(\O)c1ccc(OC)cc1 9%
O=C(CN1C(=O)CSc2ncccc21)N1CCOCC1 -1%
CCc1nnc(NC(=O)CSc2nnc(Cc3ccccc3)n2-c2ccc(OC)cc2)s1 -26.5%
Cc1cccn2c(=O)c3cc(C(=O)N4COCC4(C)C)n(C)c3nc12 -28%
COc1ccc(N2C(=O)C3CCCN3C2c2cccs2)cc1 (stereo not drawn) 8%
COc1cccc(NS(=O)(=O)c2ccc3[nH]cc(C(=O)NCCCOC(C)C)c(=O)c3c2)c1 -26%
Cc1cc(=O)n2nc(N3CCCC(C(=O)N4CCN(C)CC4)C3)sc2n1 (stereo not drawn) -12.3%
CCCOc1ccc(C2c3c(oc4cc(C)c(C)cc4c3=O)C(=O)N2CCCN2CCOCC2)cc1 (stereo not drawn) 1%
CCn1cc(C(=O)N2CC=C(c3ccccc3)CC2)c(=O)c2ccc(C)nc21 4%
CCn1c(=O)cc(SCC(=O)NCc2ccc3c(c2)OCO3)c2ccccc21 5%
COc1ccccc1CNC(=O)CCCn1c(=O)c2ccccc2n(CC(=O)NC2CCCC2)c1=O -2%
CCOc1ccc(NC(=O)N(CCC(C)C)C(C)c2ccco2)cc1 (stereo not drawn) -12%
Cc1nc(CNS(=O)(=O)c2cccnc2)cs1 -1%
Cc1nn(C)c(C)c1S(=O)(=O)N1CCc2ccccc21 2%
CCOc1ccc(CCNC(=O)C2CCN(c3ccc(N4CCOCC4)nn3)CC2)cc1OCC -6%
CCOc1ccc(N(CC(=O)OC)S(=O)(=O)c2c(C)noc2C)cc1 13%
O=C(CCn1c(=O)oc2ccccc21)Nc1ccon1 -16%
COc1ccc(C2OC(=O)CC2C(=O)NC(C)C)cc1 (stereo not drawn) 6%
CCOC(=O)c1oc2ccccc2c1NC(=O)c1cccs1 17%
COc1ccc(NC(=O)CN2CCN(S(=O)(=O)c3ccc(F)cc3)CC2)cc1Cl 9%
COc1cccc(OCC(=O)Nc2ccccc2C(N)=O)c1 -12%
Cc1nc2ncnn2c(C)c1CCC(=O)N1CCN(C(=O)c2ccco2)CC1 10%
Cc1ccc(N2C(=O)c3oc4ccccc4c(=O)c3C2c2cccnc2)nc1 (stereo not drawn) -22%
COc1ccc(CNC(=O)C2CCN(S(=O)(=O)N3CCOCC3)CC2)cc1 3%
Cc1ccc(-c2nc(CS(=O)CC(=O)NC3CCCC3)c(C)o2)cc1 (stereo not drawn) -15%
CCOC(=O)c1[nH]c2c(c1C)C(=O)CC(c1ccc(N(C)C)cc1)C2 (stereo not drawn) -3%
CCOc1cc(S(=O)(=O)NCc2ccc3c(c2)OCO3)ccc1F -18.5%
C=C1c2cc(CC)ccc2NC(=O)N1c1ccc(C)cc1 -2%
CCOC(=O)C1CCN(C(=O)CSc2cc(=O)n(C)c3ccccc23)CC1 -2%
CCOC(=O)C1(c2ccccc2)NC(c2ccc(N(C)C)cc2)C2C(=O)N(C)C(=O)C21 (stereo not drawn) -13%
COc1ccccc1C(=O)N1CCNC(=O)C1CC(=O)Nc1ccc(Cl)cc1 (stereo not drawn) -4.5%
Cc1cc(NC(=O)CSCc2nc(-c3cccc(Cl)c3)oc2C)no1 5%
O=C(Cn1nc(Cc2cccnc2)c2ccccc2c1=O)NCC1CCCO1 (stereo not drawn) -1%
CCn1c(SCC(=O)Nc2ccccc2F)nc2c(c1=O)SC(C)C2 (stereo not drawn) 3.3%
Cn1c(=O)[nH]c(=O)c2c1nc(NCCCn1ccnc1)n2Cc1cccc(Br)c1 -22.5%
COc1cc2[nH]c(=O)n(CCC(=O)NC3CCN(Cc4ccccc4)CC3)c(=O)c2cc1OC 11%
CCOc1ccccc1NC(=O)c1cc(S(=O)(=O)N2CCC3(CC2)OCCO3)ccc1F 8%
CCC(C)(C(=O)NC1CCCC1)N(C(=O)CNC(C)=O)c1ccc(C)cc1 (stereo not drawn) -12%
CCOC(=O)N1CCN(C(=O)c2cn(C)c3ccc(S(=O)(=O)N4CCCC4)cc3c2=O)CC1 -13%
O=C(CN1CCN(C(=O)c2cccc(F)c2)CC1)Nc1ccccc1F 7%
O=S(=O)(Nc1ccccn1)c1ccc(Oc2ccccc2)cc1 -1.3%
CCc1nnc(NC(=O)CCC(=O)O)s1 -11%
COC(=O)c1ccc2c(=O)n(CC3CCCO3)c(=S)[nH]c2c1 (stereo not drawn) -11%
NC(=O)C1(N2CCCCC2)CCN(C(=O)c2ccc(C#Cc3ccccc3)o2)CC1 3%
COc1ccccc1N1CCN(Cc2nnnn2CCc2ccccc2)CC1 -8%
O=C(O)C1CCN(S(=O)(=O)N2CCOCC2)CC1 0%
COc1ccccc1C(=O)NCCn1cc(SCC(=O)NCc2ccco2)c2ccccc21 -4%
O=C(NC1(C(F)(F)F)N=C2SCCN2C1=O)c1ccco1 (stereo not drawn) -21%
O=C(NCc1ccc2c(c1)OCO2)C1CCCN(S(=O)(=O)c2cccs2)C1 (stereo not drawn) 3%
Cc1ccc(NC(=O)CN(C)S(=O)(=O)c2cnc[nH]2)cc1C 1%
Cc1cc(N2C(=O)c3ccc(C(=O)NCc4ccccc4)cc3C2=O)no1 3%
CC(C)OCCCNC(=O)CNC(=O)c1cccs1 10%
Cc1ccc(C2CC(=O)NC(SCC(=O)OCc3ccccc3)=C2C#N)o1 (stereo not drawn) -24%
COc1cccc(NC(=O)Nc2nnc(N3CCCCC3C)s2)c1 (stereo not drawn) -4%
CCn1c(CSc2ncccn2)nnc1SCC(=O)N1c2ccccc2CC1C (stereo not drawn) 5.5%
CCn1ncc(C2=NOC(C(=O)N3CCN(c4ccccc4)CC3)C2)c1C (stereo not drawn) 7%
COc1ccc(NC(=O)C2CCCN(S(=O)(=O)c3cccc4cccnc34)C2)cc1 (stereo not drawn) 0%
